V-ATPase pHluor – regulators of yeast V-ATPase proton pumping, primary screen, pHLuorin cytosolic pH fluorescence; response, % at 10 µM; AID 504577, 2011; S. cerevisiae; 0.37% of 350,000 active; in the data active means response mostly above about 7.3%, no sharp cut-off; inactive means mostly below about 5.4%; further: actives read high
NLRP3 yeast inh – NALP3 inflammasome inhibitors in reconstituted yeast, primary screen, luminescence, uHTS. Yeast reconstituted NLRP3/ASC/caspase-1, beta-gal luminescence, 24 h. inhibition, % at 10 µM. 0.39% of 330,000 active. AID 2825, 2010;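 active means inhibition of 50% or more; inactive means inhibition below 50%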;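 further: plate controls were induced DMSO wells for no effect and uninduced yeast grown without galactose for full effect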
NALP1 yeast inh – NALP1 inflammasome inhibitors in reconstituted yeast, colorimetric, S. cerevisiae, triplicate retest. 0.61% of 280,000 active. inhibition, % at 10 µM. S. cerevisiae NALP1/ASC/caspase-1 growth, X-gal OD620, 72 h; in the data active means inhibition mostly above about 24%, no sharp cut-off; inactive means mostly below about 32%
TIM10 inh – growth inhibitors of isogenic TIM10 control yeast, primary screen, counter-screen for tim10-1 yeast inhibitor project, luminescence, uHTS. S. cerevisiae TIM10 strain growth, BacTiter-Glo luminescence, 24 h. inhibition, % at 10 µM. 1.4% of 330,000 active;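 active means inhibition of 40% or more at the single tested concentration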;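 further: wild-type TIM10 isogenic control strain grown at permissive 25 °C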
tim10-1 inh – growth inhibitors of tim10-1 mutant yeast, primary screen, luminescence, uHTS. S. cerevisiae tim10-1 ts strain growth, BacTiter-Glo, 24 h. inhibition, % at 20 µM. 2.2% of 330,000 active;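 active means inhibition of at least 40%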;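 further: mutant grown at 25 °C; 0% = DMSO wells with yeast and 100% = wells holding no yeast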
tim23-1 inh – growth inhibitors of tim23-1 mutant yeast, primary screen, luminescence, uHTS. inhibition, % at 20 µM. AID 463212, 2010. 1.3% of 330,000 active. S. cerevisiae tim23-1 growth, BacTiter-Glo luminescence, 24 h;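 active means growth inhibition of the mutant yeast at or above 50%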;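 further: temperature-sensitive mutant grown at 25 °C; plate controls were DMSO-treated mutant yeast for no effect and medium wells lacking yeast for full effect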
tim10-1 conf – growth inhibitors of tim10-1 mutant yeast, confirmation, single concentration, luminescence, S. cerevisiae | S. cerevisiae tim10-1 ts strain growth, BacTiter-Glo, 24 h | inhibition, % at 20 µM | shares compounds with tim10-1 inh | AID 463213, 2010 | 56% of 7,400 active;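 active means inhibition of yeast growth at or above a set limit in either of two repeat tests at 20 µM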;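 further: tim10-1 mutant grown at permissive 25 °C to find synthetic lethal compounds; 0% = DMSO yeast wells and 100% = medium wells without yeast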
tim10 confirm – growth inhibitors of wild-type TIM10 yeast, confirmation, counter-screen for tim10-1 synthetic lethality project, single concentration, luminescence, S. cerevisiae | shares compounds with TIM10 inh | S. cerevisiae tim10 strain growth, BacTiter-Glo luminescence, 24 h | inhibition, % at 10 µM | 63% of 4,600 active;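 active means inhibition of yeast growth at or above a set limit in either of two replicates at 10 µM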;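 further: this counterscreen used the strain with wild-type TIM10; 0% = yeast with DMSO and 100% = medium wells lacking yeast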
tim23-1 conf – tim23-1 mutant yeast growth inhibitors, confirmation, luminescence, single concentration. shares compounds with tim23-1 inh. S. cerevisiae tim23-1 growth, BacTiter-Glo luminescence, 24 h. AID 463218, 2010. 83% of 4,400 active. inhibition, % at 20 µM;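 active means inhibition above about 39% in either of two replicate wells at 20 µM, limit read from the data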;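 further: temperature-sensitive tim23-1 mutant grown at 25 °C; 0% = DMSO wells with yeast and 100% = medium wells without yeast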
The depositor's hits bear a star. Compounds with a hit are over-represented: about 4.2% of the library has one in this group of screens.

`Cc1nc(-c2ccc(NC(=O)c3ccco3)cc2)cs1` gave V-ATPase pHluor 4, NLRP3 yeast inh 44, NALP1 yeast inh 5, TIM10 inh 43*, tim10-1 inh 51*, tim23-1 inh 68*, tim10-1 conf 22, tim10 confirm 50* and tim23-1 conf 67*.
For O=C1c2c(Br)c(Br)c(Br)c(Br)c2C(=O)N1c1ccccn1 the results were V-ATPase pHluor 1, NLRP3 yeast inh 34, NALP1 yeast inh 6, TIM10 inh 69*, tim10-1 inh 76*, tim23-1 inh 86*, tim10-1 conf 75*, tim10 confirm 75* and tim23-1 conf 58*.
Screening O=C(Cc1csc(-c2ccccc2)n1)NCC(=O)Nc1ccc(F)c(F)c1F returned V-ATPase pHluor -3, NLRP3 yeast inh 19, TIM10 inh 2, tim10-1 inh 6 and tim23-1 inh 21.
CCOc1ccc(/C(C)=N/NC(=O)c2nnn(-c3nonc3N)c2-c2cccs2)cc1 was read as V-ATPase pHluor -3, NLRP3 yeast inh 5, NALP1 yeast inh 18, TIM10 inh -7, tim10-1 inh -8 and tim23-1 inh -17.
`CCOC(=O)c1nnc(-c2cccs2)nc1NC(C)C` gave V-ATPase pHluor 2, NLRP3 yeast inh 22, NALP1 yeast inh 24*, TIM10 inh 23, tim10-1 inh 47*, tim23-1 inh 55*, tim10-1 conf 42* and tim23-1 conf 44*.
For O=C(O)c1ccccc1OCC1CCCO1 (centres undefined) the results were V-ATPase pHluor 1, NLRP3 yeast inh 8, NALP1 yeast inh 30, TIM10 inh -9, tim10-1 inh 13 and tim23-1 inh 8.
Screening COc1cc(C(=O)O[C@H]2CC(C)=CC[C@@]3(C)CC[C@@](O)(C(C)C)[C@H]23)ccc1O returned V-ATPase pHluor -3, NLRP3 yeast inh 2, NALP1 yeast inh -11, TIM10 inh 29, tim10-1 inh 50*, tim23-1 inh 54*, tim10-1 conf 40* and tim23-1 conf 57*.
Screening CCOc1ccc(OCCCC(=O)ON=C(N)c2ccccc2Cl)cc1 returned V-ATPase pHluor -3, NLRP3 yeast inh 26, TIM10 inh 15, tim10-1 inh 10 and tim23-1 inh 13.
`O=[N+]([O-])c1cccc(S(=O)(=O)N2CCCCC2c2cccnc2)c1` (centres undefined) gave V-ATPase pHluor 1, NLRP3 yeast inh 5, NALP1 yeast inh 12, TIM10 inh 15, tim10-1 inh 26 and tim23-1 inh 28.
`Cc1ccc(C)c(C(=O)Cn2ncc(Cl)c(Cl)c2=O)c1` gave V-ATPase pHluor -1, NLRP3 yeast inh 20, NALP1 yeast inh 12, TIM10 inh -4, tim10-1 inh 23 and tim23-1 inh 43.
Cc1nc2ccccc2n1C(=O)c1ccc(Cl)cc1[N+](=O)[O-] was read as V-ATPase pHluor 1, NLRP3 yeast inh -3, NALP1 yeast inh 19, TIM10 inh 23, tim10-1 inh 48*, tim23-1 inh 50*, tim10-1 conf 33* and tim23-1 conf 39*.
For CCOC(=O)c1cnc(-n2nc(C)cc2C)nc1Nc1ccc(OC)cc1 the results were V-ATPase pHluor 6, NLRP3 yeast inh 15, NALP1 yeast inh 29, TIM10 inh 20, tim10-1 inh 13 and tim23-1 inh 45.
COc1ccc(N2C(=O)CC(N3CCN(c4cccc(Cl)c4)CC3)C2=O)cc1 (centres undefined) was read as V-ATPase pHluor 3, NLRP3 yeast inh 15, NALP1 yeast inh 4, TIM10 inh 4, tim10-1 inh 14 and tim23-1 inh 31.
CCN1/C(=C/c2sc(-c3ccccc3C)c[n+]2C)Sc2ccccc21 was read as V-ATPase pHluor -4 and NALP1 yeast inh 8.
Screening CCN(CC)C(=O)C1=C(C)N(Cc2ccccc2)C(=O)C(CC(=O)NCC2CCCCC2)C1 (centres undefined) returned V-ATPase pHluor 0.
`CC(C)(C)c1ccc(NC(=O)CSc2n[nH]c(=O)n2C2CC2)cc1` gave V-ATPase pHluor 2, NLRP3 yeast inh 4, TIM10 inh 3, tim10-1 inh 6 and tim23-1 inh 1.
For CCN(CC)c1nc(-c2ccccn2)nc(-c2ccccc2)c1C#N the results were V-ATPase pHluor -1, NLRP3 yeast inh 9, NALP1 yeast inh 12, TIM10 inh 60*, tim10-1 inh 58*, tim23-1 inh 58*, tim10-1 conf 51*, tim10 confirm 65* and tim23-1 conf 53*.
CC(C)(C)NC(=O)C(c1ccc(Cl)cc1)N(Cc1ccco1)C(=O)CCl (centres undefined) was read as V-ATPase pHluor 1, NLRP3 yeast inh -1, NALP1 yeast inh 4, TIM10 inh 37, tim10-1 inh 53*, tim23-1 inh 51*, tim10-1 conf 38* and tim23-1 conf 48*.
CC(=O)NC1Sc2ccccc2N=C1c1ccccc1 (centres undefined) was read as V-ATPase pHluor -2, NLRP3 yeast inh -23, NALP1 yeast inh -1, TIM10 inh 42*, tim10-1 inh 43*, tim23-1 inh 73*, tim10-1 conf 54*, tim10 confirm 56* and tim23-1 conf 79*.
`COc1ccc(C(C#N)=Cc2ccc(N(C)CCC#N)cc2)cc1` gave V-ATPase pHluor 1.
N/C(=N\OC(=O)c1ccc(Cl)cc1Cl)c1cccnc1 was read as V-ATPase pHluor -1, NLRP3 yeast inh 18, NALP1 yeast inh -7, TIM10 inh 51*, tim10-1 inh 58*, tim23-1 inh 52*, tim10-1 conf 55*, tim10 confirm 36* and tim23-1 conf 42*.
`O=C1CSC(c2cccc(F)c2)N1c1ccccc1` (centres undefined) gave V-ATPase pHluor 5, NLRP3 yeast inh -3, NALP1 yeast inh 1, TIM10 inh 0, tim10-1 inh 4 and tim23-1 inh 2.

Screening data (PubChem BioAssay)
